# Test results from the supplement of paper PMC13380429.
# Test system: Vero E6 infected with SARS-CoV-2
# Assay: inhibition of SARS-CoV-2 cytopathic effect; higher = more antiviral protection, active = above 15
# Details: 10000 nM; 48 h
row,Compound,inhibition of SARS-CoV-2 cytopathic effect
1,CCCCCCCCCCCCCCOc1ccc(C(=O)O)o1,2.73% (inactive)
2,C=C1C(=O)O[C@@H]2/C=C(\C)CC/C=C(\C)CC[C@@H]12 [costunolide],19.3% (active)
3,CC(C)Cn1cnc2c1c(=O)n(C)c(=O)n2C [isbufylline],1.65% (inactive)
4,C[N+](C)(C)[C@@H](Cc1c[nH]c(=S)[nH]1)C(=O)O [L-ergothioneine],0.9% (inactive)
